# Hit rate of the full screen: of about 1,500 compounds, about 430 (29%) were called active. The list is a sample of the results. Entries with a potency or affinity are not part of this list. Unmarked numbers belong to inactive results. How the calls were made is not given here.
# Test: insulin secretion activators without glucose, dose response, counter-screen for glucose-dependent insulin secretion activators, cell-based, INS-1E, Gaussia luciferase, luminescence, cherry-pick (AID 977606);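 further: 0% = median of neutral control wells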
# Settings: INS-1E Gaussia luciferase insulin secretion, no glucose, 100% = twice neutral-control luminescence; series mostly up to 35 µM; activation: at the top concentration
row,Structure (SMILES),activation
1,COc1ccc(C(=O)C2CCCN(Cc3cccn3-c3nccs3)C2)cc1OC (stereo not drawn),-11.6%
2,CN(C)C(=O)c1ccc(-c2ccc([C@@H]3[C@@H](CO)N4C(=O)CN(C(=O)C5CC5)C[C@@H]34)cc2)cc1,-5.05%
3,Cc1c(O)cnc2nn(-c3ccccc3)c(=N)n12,-0.377%
4,CCOC(=O)Cc1cc(=O)n2[nH]c(-c3ccc(C)cc3)cc2n1,-0.415%
5,CC(C)Oc1ccc(Br)cc1C(=O)N/N=C/c1c[nH]c2ccccc12,-22%
6,CN(C)c1ccc(/C=N/NC(=O)c2ccccc2Cl)cc1,4.15%
7,CCNc1nc(Oc2ccc(C#N)cc2)cc(C(F)(F)F)n1,-1.93%
8,COc1ccc2oc(-c3ccncc3)cc(=O)c2c1,-9.47%
9,O=C(Nc1ccc(NC(=O)c2cccs2)cc1)c1ccc2c(c1)OCO2,-4.2%
10,O=C(Nc1ccc2oc(-c3cccnc3)nc2c1)c1ccc2c(c1)OCCO2,-11.3%
11,CCNc1nc(NCC)nc(N(C#N)C(C)C)n1,-5.43%
12,O=C(NC1CCCC1)c1ccc(Cl)c(S(=O)(=O)N2CCOCC2)c1,16.1%
13,COc1ccc(C(=O)N2CCc3cc(OC)c(OC)cc3C2c2ccc(OC)c(OC)c2)cc1OC (stereo not drawn),-0.986%
14,COc1ccc(C(=O)Nc2ccccc2C(=O)NCc2cccnc2)cc1OC,-17.2%
15,O=C(NCc1cccnc1)c1cccc(S(=O)(=O)NCc2ccccc2)c1,9.69%
16,Clc1ccc(-c2cc(CN3CCOCC3)no2)cc1,-2.2%
17,Cc1cc(C)n(CC(=O)n2c3ccccc3c3ccccc32)n1,30.6%
18,O=C(c1cccs1)N(Cc1ccc(Cl)cc1)C1CCS(=O)(=O)C1 (stereo not drawn),4.09%
19,COc1ccc(C(=O)OCC(=O)NC(=O)NC2CCCC2)cc1OC,9.28%
20,O=C(Nc1ccccc1)Nc1nnc(-c2cccs2)s1,-7.75%
21,O=C(O)c1ccc(-n2nnnc2SCc2ccccc2F)cc1,10.5%
22,O=C(c1ccco1)N(Cc1ccc(Cl)cc1)C1CCS(=O)(=O)C1 (stereo not drawn),-8.3%
23,O=C(COc1ccccc1Cl)NNC(=O)c1ccc2nc[nH]c2c1,116%

row,Structure (SMILES),activation
1,COc1ccccc1N(CC(=O)NCC1CCCO1)C(=O)CNS(=O)(=O)c1ccc(Cl)cc1 (stereo not drawn),-9.55%
2,Cc1cc(C)cc(N(C(=O)C(F)(F)F)C(C(=O)NC2CCCCC2)c2cccs2)c1 (stereo not drawn),-9.93%
3,O=C(NCc1ccccn1)c1ccccc1OCc1ccc(Cl)cc1Cl,-13.4%
4,COc1ccc2oc(=O)c(C(=O)NCc3ccccn3)cc2c1,-6.38%
5,CC1CCC(NC(=O)C2COc3ccccc3O2)CC1 (stereo not drawn),10.4%
6,C=CCc1ccc(OCCOc2ccc(/C=N/n3cnnc3)cc2OCC)c(OC)c1,0.229%
7,CCCCOC(=O)c1cc(-c2ccc(/C=N/n3cnnc3)o2)ccc1Cl,9.96%
8,N#Cc1c(-c2ccco2)cc(C2CC2)nc1N,-5.34%
9,COc1cc2c(cc1OC)C(Nc1ccccc1)=NC(C)(C)C2,4.87%
10,O=C(NCC1(O)CCCCC1)C1CCC(=O)N(Cc2ccccc2F)C1 (stereo not drawn),-10.8%
11,NC1=NC(=O)C(Cc2ccc(F)cc2)S1 (stereo not drawn),-5.09%
12,COc1cc(OC)c(OC)cc1/C=N/n1c(C)nc2ccccc2c1=O,8.58%
13,O=C1Nc2cnc(Cl)nc2Nc2ccccc21,4.25%
14,COc1ccc(-c2cc(C(=O)N(C)Cc3ccc(OC)c(OC)c3OC)c3ccccc3n2)cc1OC,-7.27%
15,COc1ccc(CN(C)C(=O)c2cc(-c3ccc(OC)c(OC)c3)nc3ccccc23)c(OC)c1,-22.4%
16,COc1ccc(F)cc1C(=O)C1CCCN(C(=O)c2ccc(C(C)=O)s2)C1 (stereo not drawn),-18.8%
17,Clc1ccc(OCCn2ccnc2)c(Cl)c1,4.01%
18,C=CCOc1cccc(C(=O)N2CCC(CCC(=O)NC3CC3)CC2)c1,-12.5%
19,COc1ccc(CCNc2ccncn2)cc1OC,-4.77%
20,Cc1cc2cc(C#N)c(N3CCOCC3)nc2cc1Cl,-1.36%
21,CCN1CCN(CCCNC(=O)c2ccc3c(c2)N(Cc2ccccc2)CCS3)CC1,37.4%
22,Nc1[nH]c(C(=O)c2ccccc2)c(-c2c(F)cccc2F)c1C(=O)c1ccc(Cl)c(Cl)c1,58.5%
23,Cc1cn(CC(C)C)c(=O)n(-c2ccccc2)c1=O,-7.49%

row,Structure (SMILES),activation
1,COc1cc2c(cc1OC)CN(C(=O)Cc1ccccc1)CC2,-4.85%
2,COc1ccc(CC(=O)OCC(=O)N2CCc3ccccc32)cc1OC,3.22%
3,CC/C(O)=C1\C(=O)CC(C)(C)CC1=Nc1ccccc1C,-0.909%
4,CC(C)(C)c1ccc(C#C[C@@H]2C=C[C@H]3OC(=O)CC/C=C/CCC(=O)OC[C@H]3O2)cc1,14.5%
5,CC1CCc2nc(N)c(C#N)c(-c3ccncc3)c2C1 (stereo not drawn),-10.7%
6,Cc1c(C=O)c2ccccn2c1C(=O)c1ccc(F)cc1,0.457%
7,COc1ccccc1Nc1c2c(nc3ccc(N)cc13)CCCC2,11.6%
8,CN(C)c1ccc(CC(=O)N2CCCCC2c2cc(C(=O)Nc3ccccc3Cl)no2)cc1 (stereo not drawn),-26.1%
9,O=C(O)CNS(=O)(=O)c1ccc2c(c1)Cc1cc(S(=O)(=O)NCC(=O)O)ccc1-2,-4%
10,CCc1cc2c(COC(=O)c3cccc(S(C)(=O)=O)c3)cc(=O)oc2cc1O,-16.9%
11,CCN(CC)C(=O)Cn1cc(C(=O)C(=O)N2CCN(Cc3ccccc3)CC2)c2ccccc21,11.5%
12,Cc1ccc(-c2nc3c(=O)n(C)c4ccccc4c3o2)cc1,-7.37%
13,O=C(CC(c1ccccc1)c1ccco1)N1CCOCC1 (stereo not drawn),34.3%
14,CC(C)CCC(O)(CCC(C)C)C(=O)NN1CCCCC1,-21.7%
15,COc1ccc(C2=NN(c3ccc(C(=O)O)cc3)C(c3ccc(OC)c(OC)c3)C2)cc1 (stereo not drawn),-0.29%
16,CCOc1cc(C2C3=C(CC(C)(C)CC3=O)Nc3n[nH]c(C)c32)ccc1O (stereo not drawn),0.859%
17,CC(C)CCN1C(=O)CSCC1(C)C(=O)NC(C)C (stereo not drawn),-4.81%
18,CCCc1nnc2c(N(C)S(=O)(=O)c3ccc(C)cc3)nc3ccccc3n12,-6.68%
19,Cc1cc(=O)[nH]c2c1c(C)nn2C1CCCC1,1.46%
20,N#Cc1sc2nc(C3CC3)cc(-c3ccccc3)c2c1N,1.96%
21,COc1cc2c(cc1OC)C1=C(C#N)CCC(=NC(=O)c3ccco3)N1CC2,11.7%
22,O=C(CN1C(=O)CCC1=O)Nc1cccc2c1C(=O)NC2=O,-11.5%
23,Cc1cc(-c2ccc(Br)cc2)n2nc(C)cc2n1,-1.47%

row,Structure (SMILES),activation
1,CSc1ncccc1C(=O)NCCc1ccccc1F,2.04%
2,CSc1ccc2nnc(-c3cccc(F)c3)n2n1,2.54%
3,CCSc1nnc2ccc(-c3ccc(C)cc3)nn12,0.044%
4,O=C(CCCC(=O)c1ccccc1)NCc1ccccc1,6.76%
5,O=C(CCc1nc2ccccc2c(=O)[nH]1)NNC(=O)c1cccc(Cl)c1,-7.41%
6,CCCn1c(=O)c(C(=O)NCc2ccccc2)c(O)c2ccccc21,-13.3%
7,CCOc1ccc(CCNC(=O)COC(=O)c2nccnc2N)cc1OCC,-10.8%
8,COc1ccccc1C(C)NS(=O)(=O)c1ccc(Cl)nc1 (stereo not drawn),1.68%
9,CN(C)CCCN(C(=O)CCOc1ccccc1)c1nc2ccc(F)cc2s1,31.2%
10,COc1cc2c(cc1OC)CN(C(=O)CNS(=O)(=O)c1ccc(C)c(C)c1)CC2,-0.552%
11,COc1ccc(S(=O)(=O)N2CCC(C(=O)NCc3ccccn3)CC2)cc1OC,11.7%
12,Cc1ccc(-c2[nH]nc3c2C(c2cccnc2)C(C#N)=C(N)O3)cc1 (stereo not drawn),-7.15%
13,CC(=O)c1c(O)c2cccc3c2n(c1=O)CCC3,23%
14,Cc1cccnc1NC(=O)c1ccc(S(=O)(=O)N2CCCCC2)cc1,1.48%
15,O=C(NCCC1CCCCN1S(=O)(=O)c1ccc(F)cc1)C(=O)NCc1cccnc1 (stereo not drawn),-6.46%
16,CCOc1ccc(NC(=O)[C@@H](NC(=O)OCc2ccccc2)[C@@H](C)CC)cc1,63.9%
17,CCOc1cc(OCC)cc(C(=O)Nc2cccnc2)c1,-5.89%
18,Cc1ccc2c(=O)cc(C(=O)NC3CCS(=O)(=O)C3)oc2c1C (stereo not drawn),-3.07%
19,CCOC(=O)N1CCN(C(=O)COc2ccccc2OC)CC1,10.9%
20,CN1CCCCCC1C(=O)N1CCC(N2CCC(C(=O)N3CCOCC3)CC2)CC1 (stereo not drawn),7.18%
21,O=C(Nc1ncn[nH]1)c1ccc(Cl)c(Cl)c1,-8.6%
22,C/C(=N/NC(=O)c1ccc(Br)s1)c1ccncc1,4.11%
23,Cc1ccc(C(=O)Nc2cccc(C(=O)N/N=C/c3ccc(F)cc3)c2)cc1,9.11%

row,Structure (SMILES),activation
1,C/C(=N/NC(=O)c1ccc(Br)o1)c1ccncc1,17.2%
2,COc1ccc(CC(=O)N2CCc3cc(OC)c(OC)cc3C2)cc1,-13.2%
3,COc1cccc(-n2c(=O)c3ccccc3n(CC(=O)NCC3CCCO3)c2=O)c1 (stereo not drawn),-5.02%
4,O=S(=O)(c1ccc(-c2csc(Nc3ccc(Br)cc3)n2)cc1)N1CCCC1,16.7%
5,O=c1[nH]nc(-c2ccc(F)cc2)cc1Cc1cccs1,10%
6,CCCCNC(=O)c1ccccc1NC(=O)C1=C(C)OCCS1,1.2%
7,CCOCC(=O)Nc1c(C(=O)OCC)oc2ccccc12,-1.44%
8,COc1ccc(CNC(=O)CN2C(=O)NC3(CCCCCC3)C2=O)cc1,-21.9%
9,CCCCNC(=O)C1(C)CCN1C(=O)Cc1cccc2ccccc12 (stereo not drawn),6.5%
10,CCOC(=O)C1=C(COC(=O)c2cccs2)NC(=O)NC1C (stereo not drawn),-0.795%
11,CCOc1ccc(CCNC(=O)COC(=O)c2cccc(N(C)C)c2)cc1OCC,-30.4%
12,O=S(=O)(NCc1ccccc1)c1ccc(-n2cccn2)cc1,-7.58%
13,CCCCc1nc(N)c(C#N)c(-c2ccco2)c1CCC,37.6%
14,CC(C)n1cc(/C(N)=N/O)c(=O)n(Cc2ccccc2)c1=O,-1.49%
15,CCCc1nc(N)sc1C(=O)OCC,-20%
16,Cc1nc2ccccc2c2nc(NC(=O)C(F)(F)F)nn12,-14.6%
17,COC(=O)C[C@@H]1C=C[C@H](NC(=O)Cc2ccccn2)[C@@H](CO)O1,1.47%
18,CCCOC(=O)Nc1ccc(S(=O)(=O)Nc2ncccn2)cc1,-0.934%
19,CCCc1cc(=O)oc2cc(C)cc(OCC(=O)Nc3ccc(S(N)(=O)=O)cc3)c12,52.8%
20,Cc1[nH]n(-c2ccc(Br)cc2)c(=O)c1/C=N/NC(=O)c1ccccc1,-20%
21,Cn1cc(Br)c(C(=O)NNC(=O)c2ccccc2)n1,9.54%

# Source: PubChem BioAssay AID977606 (Broad Institute, 2014)
